Active and inactive are the calls of the source.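 Rule for the calls: active = IC50 below 10 µM at human M5 in a calcium flux test, acting as a negative modulator; inactive = the rest.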
target: Muscarinic acetylcholine receptor M5 (Homo sapiens) (UniProt P08912); test: M5 muscarinic receptor negative allosteric modulators, cell-based, single concentration, human M5 (AID 743025); details: CHO-K1 hM5, ACh EC80 calcium flux, Fluo-4; at 10 µM; active compounds read low
Sequence (P08912 whole entry, looked up): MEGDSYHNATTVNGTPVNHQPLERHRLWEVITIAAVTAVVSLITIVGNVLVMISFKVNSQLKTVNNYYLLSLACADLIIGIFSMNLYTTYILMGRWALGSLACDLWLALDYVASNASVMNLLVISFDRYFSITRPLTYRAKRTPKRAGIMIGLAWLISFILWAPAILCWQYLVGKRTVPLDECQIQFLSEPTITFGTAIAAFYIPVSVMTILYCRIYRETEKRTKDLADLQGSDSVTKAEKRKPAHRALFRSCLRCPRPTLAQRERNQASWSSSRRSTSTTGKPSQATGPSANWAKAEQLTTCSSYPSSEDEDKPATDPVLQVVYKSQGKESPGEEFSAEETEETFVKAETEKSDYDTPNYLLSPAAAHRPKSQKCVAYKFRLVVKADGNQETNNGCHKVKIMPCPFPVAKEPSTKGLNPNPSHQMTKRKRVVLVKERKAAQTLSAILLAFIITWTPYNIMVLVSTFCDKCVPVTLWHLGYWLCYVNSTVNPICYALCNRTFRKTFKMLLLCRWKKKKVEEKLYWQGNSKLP

SMILES | activity remaining
O=C(c1ccncc1)N1CCN2C(=O)c3ccccc3C12c1ccccc1 (configuration not stated) | 98.6% (inactive)
O=C(c1ccncc1)N1CCN2C(=O)c3ccccc3C12c1ccc(Cl)cc1 (configuration not stated) | 72.4% (inactive)
O=C(c1cc(F)cc(F)c1)N1CCN2C(=O)c3ccccc3C12c1ccc(Cl)cc1 (configuration not stated) | 3.53% (active)
O=C(c1ccccc1)N1CCCC1c1ccccc1 (configuration not stated) | 88.8% (inactive)
O=C(c1ccc(OCc2ccccc2)cc1)N1CCN2C(=O)c3ccccc3C12c1ccccc1 (configuration not stated) | 75.1% (inactive)
O=C(Nc1ccc(F)cc1)N1CCN2C(=O)c3ccccc3C12c1ccccc1 (configuration not stated) | 84.3% (inactive)
COc1ccc(C23c4ccccc4C(=O)N2CCN3C(=O)c2ccccc2)cc1 (configuration not stated) | 73% (inactive)
O=C(c1ccccc1)N1CCN2C(=O)c3ccccc3C12c1ccc(F)cc1 (configuration not stated) | 67.6% (active)
Cc1ccc(C23c4ccccc4C(=O)N2CCN3C(=O)c2ccc(OC(F)(F)F)cc2)cc1 (configuration not stated) | 6.55% (active)
CCOc1ccc(C(=O)N2CCN3C(=O)c4ccccc4C23c2ccccc2)cc1 (configuration not stated) | 61.1% (inactive)
O=C(c1ccccc1)N1CCN2C(=O)c3ccccc3C12c1ccccc1 (configuration not stated) | 74.8% (inactive)
O=C1c2ccccc2C2(c3ccccc3)N(Cc3ccc(F)cc3)CCN12 (configuration not stated) | 80.8% (inactive)
O=C(Nc1ccc(Cl)cc1)N1CCCN2C(=O)c3ccccc3C12c1ccccc1 (configuration not stated) | 84.5% (inactive)
COc1ccc(C23c4ccccc4C(=O)N2CCN3C(=O)c2ccc(C)cc2)cc1 (configuration not stated) | 68.4% (inactive)
O=C(c1cc(F)cc(F)c1)N1CCN2C(=O)c3ncccc3C12c1ccccc1 (configuration not stated) | 75.2% (inactive)
O=C1c2ccccc2C2(c3ccccc3)N1CCN2C(=O)C1CC1 (configuration not stated) | 86.4% (inactive)
COc1cc(C(=O)N2CCN3C(=O)c4ccccc4C23c2ccc(Cl)cc2)cc(OC)c1OC (configuration not stated) | 63.4% (inactive)
O=C(c1ccc(SC(F)(F)F)cc1)N1CCN2C(=O)c3ccccc3C12c1ccccc1 (configuration not stated) | 1.05% (active)
Cc1ccc(C23c4ccccc4C(=O)N2CCN3C(=O)c2ccc(F)c(F)c2)cc1 (configuration not stated) | 0.51% (active)

SMILES | activity remaining
O=C1c2ccccc2C2(c3ccccc3)N1CCN2C(=O)C1CCCC1 (configuration not stated) | 97.8% (inactive)
O=C(NCCNC(=O)c1ccccc1C(=O)c1ccc(F)cc1)c1ccccc1 | 86.1% (inactive)
COc1ccc(C23c4ccccc4C(=O)N2CCN3C(=O)c2ccc(C(F)(F)F)cc2)cc1 (configuration not stated) | 48% (active)
O=C(c1ccc(F)c(F)c1)N1CCN2C(=O)c3ccccc3C12c1ccc(F)cc1 (configuration not stated) | 64.5% (inactive)
O=C(c1ccccc1)N1CCN2C(=O)c3ccccc3C12c1ccc(Cl)cc1 (configuration not stated) | 1.2% (active)
O=C(c1ccc(F)cc1)N1CCN2C(=O)c3ccccc3C12c1ccc(Cl)cc1 (configuration not stated) | 78.8% (inactive)
O=C(c1ccc(OC(F)(F)F)cc1)N1CCN2C(=O)c3ccccc3C12c1ccccc1 (configuration not stated) | 1.8% (active)
Cc1ccc(C23c4ccccc4C(=O)N2CCN3C(=O)c2cccc(C(F)(F)F)c2)cc1 (configuration not stated) | 28.8% (active)
O=C(c1cccc(C(F)(F)F)c1)N1CCN2C(=O)c3ccccc3C12c1ccc(F)cc1 (configuration not stated) | 0.24% (active)
CCCCCC(=O)N1CCN2C(=O)c3ccccc3C12c1ccccc1 (configuration not stated) | 75.3% (inactive)
O=C(c1ccc(C(=O)C(F)(F)F)cc1)N1CCN2C(=O)c3ccccc3C12c1ccccc1 (configuration not stated) | 90% (inactive)
O=C(c1ccccc1)c1ccccc1C(=O)N1CCN(C(=O)c2ccccc2)CC1 | 85.5% (inactive)
Cc1ccc(C23NCCN2C(=O)c2ccccc23)cc1 (configuration not stated) | 77.4% (inactive)
O=C1c2ccccc2C2(c3ccccc3)N1CCN2C(=O)c1c(F)cccc1F (configuration not stated) | 84% (inactive)
O=C(c1ccccc1C(F)(F)F)N1CCN2C(=O)c3ccccc3C12c1ccccc1 (configuration not stated) | 82.4% (inactive)
O=C(Nc1ccccc1)N1CCN2C(=O)c3ccccc3C12c1ccccc1 (configuration not stated) | 85.4% (inactive)
O=C(c1ccc(SC(F)(F)F)cc1)N1CCN2C(=O)c3ccccc3C12c1ccc(F)cc1 (configuration not stated) | -0.72% (active)
COc1ccc(C(=O)N2CCN3C(=O)c4ccccc4C23c2ccc(Cl)cc2)cc1F (configuration not stated) | 74% (inactive)

Source: PubChem BioAssay AID743025 (Vanderbilt Specialized Chemistry Center, 2013)
